Calls of active or inactive are those of the source. Rule for the calls: active = hit-call score of the fitted dose curve at least 0.9, where 1 is the maximum; inactive = score below 0.9.
test: APR_HepG2_MicrotubuleCSK_24hr: Apredica 24-hour HepG2 Assay for Microtubule CSK Stabilty (AID 2282909); conditions: HepG2 microtubule cytoskeleton imaging, actives raise or lower the signal
Description: APR_HepG2_24hr is a cell-based, multiplexed-readout assay that uses HepG2, a human liver cell line, with measurements taken at 24 hours after chemical dosing in a 384-well plate.APR_HepG2_MicrotubuleCSK_24hr is one of 10 assay component(s) measured or calculated from the APR_HepG2_24hr assay. It is designed to make measurements of protein conformation, a form of conformation reporter, as detected with fluorescence intensity signals by HCS Fluorescent Imaging technology.Data from the assay component APR_HepG2_MicrotubuleCSK_24hr was analyzed into 1 assay endpoint. This assay endpoint, APR_HepG2_MicrotubuleCSK_24hr, was analyzed with bidirectional fitting relative to DMSO as the negative control and baseline of activity. Using a type of conformation reporter, measures of protein for gain or loss-of-signal activity can be used to understand the signaling at the cellular-level. Furthermore, this assay endpoint can be referred to as a primary readout, because this assay has produced multiple assay endpoints where this one serves a signaling function. To generalize the intended target to other relatable targets, this assay endpoint is annotated to the cell morphology intended target family, where the subfamily is cell conformation.
Cells were treated with dimethyl sulfoxide (DMSO) as a solvent control at a final concentration of 0.5% v/v or with compounds in DMSO with a resulting final DMSO concentration of 0.5% v/v. Compound treatment was done at concentrations of 0.39, 0.78, 1.56, 3.12, 6.24, 12.5, 25, 50, 100, and 200 uM in duplicate on each plate. Cells were treated with compounds for 1, 24, or 72 hr. Carbonyl […] m-chloro-phenylhydrazone (CCCP) and taxol were used as positive controls for mitochondrial function and cytoskeletal stability, respectively; DMSO served as the negative control for this experiment. Cells were fixed by the direct addition of 50 uL formaldehyde in Hank's Balanced Salt Solution (HBSS) to a final concentration of 3.7%. After incubation in the fixation medium for 30 min at room temperature (293-298 K), cells were rinsed twice with HBSS and treated with cell permeabilization buffer (16 uL of 0.5% Triton X-100) for 10 min at room temperature (293-298 K) before labeling. For mitochondrial membrane potential and mitochondrial measurements, pre-fixed cells were incubated with 50 uL of MitoTracker Red CMXRos (Invitrogen) at a concentration of 250 nM for 30 min before fixation. In the remaining cases, post-fixed cells were labeled by incubation with a multiplexed mixture of primary antibodies in HBSS for 60 min at room temperature (293-298 K) to detect immunoreactivity of c-Jun (1:500), phospho-histone H3 (1:100), phospho-histone H2A.x (1:200), p53 (1:400), alpha-tubulin (1:200) and Hoechst 33342 (2 ug/mL). Cells were labeled for multiplexed imaging on two separate plates: a) Hoechst 33342, MitoTracker Red, phospho-histone H3, and alpha-tubulin, and b) Hoechst 33342, phospho-histone H2A.x, and c-Jun. A final rinse with HBSS (50 uL) was performed before analysis. The primary and secondary antibodies for the proteins were phospho-histone H3 (rabbit anti-phospho-histone H3 and FITC-donkey anti-rabbit IgG), phospho-histone H2A.x (mouse anti-phospho-histone H2A.x and FITC-donkey anti-mouse IgG), c-Jun (rabbit anti-phospho-c-Jun and Cy3-donkey anti-rabbit IgG), p53 (sheep anti-p53 and Cy5-donkey anti-sheep IgG), alpha-tubulin (mouse anti-alpha-tubulin and Cy5-donkey anti-mouse IgG). These antibodies are available as the CellCiphr HepG2 assay kit (Millipore).Digital images of each well were captured using a Cellomics ArrayScan VTI (Thermo Scientific Cellomics) (0.8 NA objective, 0.63x optical coupler, and XF-93 filter set) at 20x magnification. The images were acquired using the autofocus feature of the ArrayScan instrument, which entails the following steps. First, the camera focuses on channel 1 (Hoechst 33342), where nuclei are identified. Second, a Z offset of 1 um is used for capturing mitochondria (MitoTracker Red). […]

Compound	outcome	AC50
C[C@]12CCC(=O)C[C@@H]1CC[C@@H]1[C@@H]2CC[C@]2(C)[C@@H](O)CC[C@@H]12	inactive	
C[C@@H]1C[C@@H]([C@H](O)CC2CC(=O)NC(=O)C2)C(=O)[C@@H](C)C1	inactive	
CC(C)(C)c1cc(O)ccc1O	inactive	
CCCCCCCCc1ccc(O)cc1	inactive	
CC12CC1(C)C(=O)N(c1cc(Cl)cc(Cl)c1)C2=O (stereo not drawn)	inactive	
CCN1CCC2(CC1)COc1cc3c(cc12)N(C(=O)c1ccc(-c2ccc(-c4nnc(C)o4)cc2C)cc1)CC3	inactive	
CC(C)(OO)c1ccccc1		75.3 µM (active)
Cc1ccccc1N	inactive	
CCC(C)(C)c1ccc(O)c(C(C)(C)CC)c1	inactive	
ClCC(Cl)CCl	inactive	
ClC1(Cl)C2(Cl)C3(Cl)C4(Cl)C(Cl)(Cl)C5(Cl)C3(Cl)C1(Cl)C5(Cl)C24Cl (stereo not drawn)	inactive	
Cn1sc(Cl)cc1=O	inactive	
O=C(Nc1ccc2[nH]ccc2c1)c1cc2cc(F)ccc2n1Cc1cccc(F)c1		19.7 µM (active)
NC(=O)O		12.2 µM (active)
O=C(O)C(F)(F)C(F)(F)C(F)(F)C(F)(F)C(F)(F)C(F)(F)C(F)(F)C(F)(F)C(F)(F)C(F)(F)F		56.7 µM (active)
CC(=O)[O][Hg][c]1ccccc1		5.17 µM (active)
CC(C)(c1ccccc1)c1ccc(O)c(C(C)(C)c2ccccc2)c1	inactive	
Oc1cccc2cccnc12	inactive	
COc1cc(-c2ccc(N)c(OC)c2)ccc1N	inactive	
O=C1C2(Cl)C3(Cl)C4(Cl)C(Cl)(Cl)C5(Cl)C3(Cl)C1(Cl)C5(Cl)C24Cl (stereo not drawn)	inactive	
CC(C)(C)CC(C)(C)c1ccc(O)cc1	inactive	
C=C(C)C(=O)[O][Sn]([CH2]CCC)([CH2]CCC)[CH2]CCC	inactive	
O=C(O)C(F)(F)C(F)(F)C(F)(F)C(F)(F)C(F)(F)C(F)(F)F	inactive	
CCC(=O)C(CC(C)N(C)C)(c1ccccc1)c1ccccc1 (stereo not drawn)	inactive	
C=CC(=O)OCCCCCC(C)C	inactive	
CN(C)N=O	inactive	
O=c1[nH]c(=O)[nH]c(=O)[nH]1	inactive	
O=C(O)C(Cl)(Cl)Cl	inactive	
